Our source for the z-score values is PubChem BioAssay AID1508600 (Functional Genomics Laboratory (NCATS/FGL), 2020).

The whole screen tested about 53,000 sequences, of which about 3,700 (7%) were called active.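 The calls were made as follows: active = gene knockdowns whose robust z-score for IL-1 alpha signal is at least 2 or at most -2, so actives lie on both sides; inactive = the rest.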 The entries come from a sample that favours actives as a whole.

This assay can be described thus: Components of the Cytosolic LPS Sensing Pathway: Gene Identification via Genome-wide siRNA Screen.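 Also: robust z of the log signal after scaling to non-targeting control siRNA wells of the plate.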 The settings on record: RAW264.7 macrophages, IL-1a HTRF, actives lie on both sides, screened at 100 nM (by protocol), cells primed 5 h with Pam3CSK4 first. The method, boiled down: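 Using IL-1a HTRF as read-out, the screen measured release from RAW264.7 cells after 48h siRNA knockdown (100 nM), 5 h Pam3CSK4 priming and 24 h cytosolic LipidA. Values were expressed relative to negative-control wells as robust z-scores.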
(TR-FRET usually uses a lanthanide donor and a delayed reading to cut background.)
In the case of GGGAGCCAAAGUGAGAUUUTT against Azin2, the z-score is 0.736 (inactive).

In the case of GCAACUGAGGCUUUCUUUGTT against Copg1, the z-score was -1.53 (inactive).

For the sequence GCAAAUAAGAUUGCGUCUGTT against Cpa2, the z-score is 2.89 (active).

Turning to GGAUCGAAUCAGGAAUGAATT against Nphs1, the z-score was 1.39 (inactive).

For the sequence CGAAAACAGUACGAUGCUUTT against Dnajb11, the z-score was 1.03 (inactive).

As to GGAAAGUACCCUAGGAGUUTT against 4921509C19Rik, the z-score is -1.6 (inactive).

Consider CCCUCCACAGAUGAACACCTT against Lgals4, for which the z-score is -2.02 (active).

With GGUACAGAACAUGUUCUAATT against Klf4, the z-score is 1.18 (inactive).

For the sequence GGAACAUUUUGGAAAUGACTT against Fbxo25, the z-score is -0.625 (inactive).

Regarding GCCAAUGCCCUUGUGCAAATT against Olfr344, the z-score was 0.301 (inactive).

As for GCACCAAUACAUUUGGACCTT against Nabp1, the z-score is 1.74 (inactive).

As to GGGUCUAGAGUGCAUCUUCTT against Krt78, the z-score was 0.418 (inactive).

Regarding GGUAAGUUAAAUGAUGACATT against Ccdc148, the z-score was -0.896 (inactive).

As to GGAUGUGGUUCGAGUAUGGTT against Pou5f1, the z-score was 1.79 (inactive).

On to GCUUUAGGUAUGGUCCUAATT against A430072C10Rik, for which the z-score is 1.23 (inactive).

As to GGGAUGUGUCCUGACUUUUTT against Zfp941, the z-score is -0.402 (inactive).

For GCCGUCAGACAAGGAGGAATT against Magi1, the z-score was 2.43 (active).

As to GCCGAGCUCAAUGUGGGUATT against Bsn, the z-score was 1.11 (inactive).

For the sequence GCAAGAAGGUUAUUCUAUATT against Atxn3, the z-score was 0.399 (inactive).

With GCCAAAACUCUGUUAGAUATT against Anapc7, the z-score is -0.931 (inactive).

For the sequence “CCCAUGAUAAUGAAUUAGCTT against Olfr378”, the z-score is -0.537 (inactive).

For the sequence GGAGAGUAUGGACAGUAUUTT against Pgc, the z-score was 2.96 (active).

Consider GGGUCUUAUCUCGAUGAGGTT against Flt3l, for which the z-score was -0.199 (inactive).

For the sequence GGAGUAGAAGAAGAGGAGUTT against Mrpl50, the z-score was 0.946 (inactive).

On to GGAGUUACCUUUCGAUAGGTT against Exoc5, for which the z-score is 0.648 (inactive).

With “CCCUAACUCUGUUAAUGCATT against Casp14”, the z-score is -0.627 (inactive).

In the case of “CGACACCUAAGUUCAGCACTT against Mief2”, the z-score is -1.91 (inactive).

Turning to GGACAGAGCAUCACAGAAGTT against Tmem154, the z-score is -2.33 (active).

In the case of GGGCUCAUUGCUAAAACACTT against Sgcg, the z-score was -0.221 (inactive).

As for GCACUUUCCUUUAUUGUGUTT against Fam117a, the z-score is -1.41 (inactive).

In the case of GCUGUUUUAGUAGAGGUAATT against Tsfm, the z-score is -0.708 (inactive).

Turning to UUCUACUGGGCUUAACCAGTT against Olfr1032, the z-score is 1.86 (inactive).

Consider GGUGAUGAUGAUGGGCAACTT against Cdkn2a, for which the z-score is 2.02 (active).

In the case of CCGCUCUUUUACAGCUGGATT against Rsl1d1, the z-score is 1.99 (inactive).

For the sequence GGAAUUUCACUAACCUUAGTT against Tert, the z-score was 1.55 (inactive).

On to “GGCAUAAACCACUUCCAGCTT against Dedd2”, for which the z-score is 0.342 (inactive).

On to CGACACACCUAGCUAAACCTT against Dgkeos, for which the z-score is -1.98 (inactive).

GGCCAGAGACAGUUAUCUUTT against Sptssb: the z-score was 2.43 (active).

Regarding GGAUGUGAUGACUCAUUUUTT against Zbtb8os, the z-score is 0.976 (inactive).

As for GGCUUUCGGUUAUGACCAATT against Alas2, the z-score was -0.385 (inactive).

With GGAGAACAGUUUCAAGAUGTT against Rnf152, the z-score is -0.487 (inactive).

Regarding GCCGAACGUGUUUAAACUCTT against Psd3, the z-score is 0.0404 (inactive).

As for GGUGUAGCUGGAAUUGGCATT against Nlrp4b, the z-score was -0.0207 (inactive).

Take GACAGAGGAAUUUGUCUCCTT against Olfr1120: the z-score was 2.1 (active).

As for GGCUCGGUAUCGUUUUUCATT against Arl3, the z-score was 0.841 (inactive).

Consider CCUAAAGUCACAUCUAAGATT against Pum3, for which the z-score is 1.06 (inactive).

In the case of GGUUUAGGGUCAAGAUAUUTT against Ttf2, the z-score was -1.39 (inactive).

Take GGAACUGCCCAGUUCUUAATT against Ppan: the z-score is 0.424 (inactive).

For the sequence GGAAGAAAUGGAAUUGAAGTT against Pcdhga6, the z-score is 0.649 (inactive).

With CCAUCCUCAACAAGAUCGATT against Rab4b, the z-score was 2.25 (active).

With GCAAGGAAGGAUAUUACACTT against Mmp24, the z-score is 1.34 (inactive).

Regarding CCUUUACUGUCCAUUCCGATT against Stxbp2, the z-score was -0.533 (inactive).

As for GGUUGUCGUCAACAAGAGCTT against Krt72, the z-score is 1.96 (inactive).

For the sequence GGGAAAGAUUCAUGUUACUTT against Mug2, the z-score was -0.804 (inactive).

In the case of “GCAGCUAUUGAGCAUGGUGTT against Atp6v1g3”, the z-score is -2.16 (active).

On to GGCAGGUGUUAAGGCUUCATT against Tas2r117, for which the z-score was 0.873 (inactive).

Consider GCACAGCUACCAUUCACAATT against Nxpe2, for which the z-score was -1.97 (inactive).

Consider GGAUAUAGGUGUGAUCUAGTT against Mxra7, for which the z-score is 0.9 (inactive).

For the sequence GCCCAGAGUUACGAGUAUGTT against Aacs, the z-score is 2.23 (active).

Turning to GGUUGUGAGCUAACAAUGGTT against B430209F14Rik, the z-score was 1.25 (inactive).

Take GCCAUUUGAAGUGUUUAAATT against Kctd12: the z-score is -0.103 (inactive).

Regarding CCCUCACAGUAACCUGUCGTT against Espl1, the z-score is -2.56 (active).

As to GCACAUCUUGGACCGUUUCTT against Lhx3, the z-score was 0.851 (inactive).

For the sequence GGUGUUAAGUCACAAAAUGTT against Meis2, the z-score is 1.59 (inactive).

Take GGAGAAGACCAUAAAGAAGTT against Flywch1: the z-score is -0.554 (inactive).

With GGCAAAGCUGUCUUAGAGGTT against Mettl23, the z-score is -1.35 (inactive).

With GGCCAUGUUCCACACAUUATT against Grm1, the z-score is 1.49 (inactive).

As for CCACUAUUUAAUCUUACCGTT against Hoxc13, the z-score was 0.175 (inactive).

On to GGCAAGAAGUGUGAUGAACTT against Kansl3, for which the z-score was -2.81 (active).

For GUACCAGAAGUGAGUUCAGTT against Leap2, the z-score is -2.97 (active).

Consider CGCAUCAUAUUCUGAUUCCTT against Rmnd5b, for which the z-score was 0.138 (inactive).

As for GCCAGUUCAUACAAGAGGGTT against Zfp946, the z-score was 0.623 (inactive).

Consider GGCAACAAUAGUUCAGAAGTT against Rps6ka5, for which the z-score is 1.5 (inactive).

GUAUUGGAUACGAAGCAGATT against Defb2: the z-score is -0.154 (inactive).

In the case of GGAACCUUCUCCAAAGCAATT against Rpgrip1, the z-score was -2.45 (active).

As to “CCUCUACGAUGACUGGAUGTT against Sh3bp1”, the z-score is 0.227 (inactive).

For the sequence GGAGAUUUCUGAAACUAGATT against Tiaf2, the z-score is -2.09 (active).

With GCAGAGUGCUCGUAGAGUGTT against Heatr5a, the z-score is 0.96 (inactive).

In the case of CCACUAAAAUCUUACUGGATT against Scn7a, the z-score is 0.671 (inactive).

With GGUGAUACGUAUUUUUUAGTT against Pan3, the z-score was -1.09 (inactive).

Regarding GCUCUGCUCUUCUGAAGCATT against Dohh, the z-score is -2.42 (active).

With CCACCAUUCGGCUCUUUUGTT against Nupl2, the z-score was -0.822 (inactive).

In the case of GGAAAUAGAUCCUUUUUGATT against 2510039O18Rik, the z-score was 0.861 (inactive).

GGCCCUGUUGCUAUGUGUUTT against Map1s: the z-score was 2.06 (active).

In the case of GCCUGUGUGCUGUUGUGUUTT against Krtap5-1, the z-score was 1.33 (inactive).

As for GGUAGUUAACACAAAAUUGTT against 4932438H23Rik, the z-score was 0.334 (inactive).

As to GCCUGUACAUGACGGAAAGTT against Bag4, the z-score is 0.155 (inactive).

For CCCAACUGACAUCUUCCUATT against Gzmb, the z-score is 2.86 (active).

On to CCUUCAUUCUCAUUGGCAUTT against Olfr591, for which the z-score is -0.163 (inactive).

Take CCAGAAAUUGACAAAAAGUTT against Etfa: the z-score was 0.492 (inactive).

For GGAAGUCAACCGAGUCUUCTT against Sp140, the z-score was 0.011 (inactive).

Turning to GCCUCCAGUAUCAUAAUUGTT against Antxr2, the z-score was 1.26 (inactive).

Take GGAUUAGAGAAAUAGGGCUTT against Apol10a: the z-score was -2.09 (active).

As to CCAAACCUAUUCUGAGAUGTT against Klrg2, the z-score is -0.0403 (inactive).

With GAGCAUAGAAACCAUGCACTT against Acot2, the z-score is -0.621 (inactive).

Consider GGCAAUUCAUUGCAUGUUATT against Cdc42ep3, for which the z-score is -0.177 (inactive).

Regarding GGAAGCUGAUGGCUAUGACTT against Arc, the z-score was -0.943 (inactive).

With GGUUUGACUAACUUUCCUUTT against Fbxl15, the z-score was 0.198 (inactive).

Take CUUAAAGGAAUCCUGGUGGTT against Fam169b: the z-score was 0.0229 (inactive).

GCAAAUCGACCACUUUCCGTT against Cacng2: the z-score is 4 (active).

As to GCGAUUACUACUUGAAACUTT against Fa2h, the z-score is -0.384 (inactive).

On to GGCCAGGAAAUAUGAAAUATT against Phtf1, for which the z-score was -0.352 (inactive).

On to GGAAGAUGAUUAUGAAGAUTT against Apc, for which the z-score is -0.143 (inactive).

Take GCACUACAGACACUUUUAGTT against Gm5533: the z-score was -2.12 (active).

Take GGGUAUUUCCACUUCAUAGTT against Acsm2: the z-score is 1.59 (inactive).

Take GGAAGCAACUUGGAAUUUGTT against Ctnna3: the z-score is 0.886 (inactive).

On to GCAUUACACUGUUAAUGUUTT against Gopc, for which the z-score was -0.138 (inactive).
